Like-named read-outs stand apart in the source and are kept apart here.
Columns and labels:
Design in all cases: species or system human, MV4-11 + K-562 + COLO205 + SK-N-BE2 + OVCAR-8
PIK3C3 = conditions: read-out: apparent Kd, n = 1
PIK3CA = conditions: read-out: apparent Kd, n = 1
PIK3CB = conditions: read-out: apparent Kd, n = 1
ROCK2 = conditions: read-out: apparent Kd; compound concentrations:100 nM and 1000 nM (sheet 'Samples'); n = 1
ROCK1 = conditions: read-out: apparent Kd; compound concentrations:100 nM and 1000 nM (sheet 'Samples'); n = 1
[1] = compound concentrations: 100 nM and 1000 nM (sheet 'Samples'), CATDS: 1
[2] = compound concentrations:100 nM and 1000 nM (sheet 'Samples')

Nc1ncc(-c2ccc3nccc(-c4ccncc4)c3c2)cc1S(=O)(=O)N1CCCCC1 [GSK1693850A]
potency estimated from few doses (PIK3C3; compound concentrations: 100 nM and 1000 nM (sheet 'Samples'), CATDS: 6.5868178094699706E-2): 1120 nM
potency estimated from few doses (PIK3CA; compound concentrations: 100 nM and 1000 nM (sheet 'Samples'), CATDS: 0.402374173970307): 6.74 nM
potency estimated from few doses (PIK3CB; compound concentrations: 100 nM and 1000 nM (sheet 'Samples'), CATDS: 8.8291431205062498E-2): 406 nM

Cc1c(Cn2c(C)c(C)n3c(=O)cc(N4CCOCC4)nc23)cccc1C(F)(F)F [GSK2328680_KCGS]
potency estimated from few doses (PIK3CB; [1]): 45.8 nM

Nc1ncnc2c1nc(-c1ccccc1)n2-c1ccccc1 [SKF-97293]
potency estimated from few doses (PIK3CA; [1]): 284 nM

Cc1nn2c(=O)cc(N3CCOCC3)nc2n1Cc1cccc(Cl)c1Cl [GSK2342769A]
potency estimated from few doses (PIK3C3; [2]): 8.1 nM
potency estimated from few doses (PIK3CB; compound concentrations: 100 nM and 1000 nM (sheet 'Samples'), CATDS: 0.39167168284884402): 14.2 nM

C[C@H]1CC[C@@H](C(=O)Nc2ccccc2)CN1c1cc(-c2ccc3c(N)n[nH]c3c2)nc(N)n1 [GSK2283293_KCGS]
potency estimated from few doses (PIK3CB; [2]): 1130 nM

O=c1cc(N2CCOCC2)nc2n(Cc3ccc(F)c(Cl)c3)ccn12 [GSK2297099A]
potency estimated from few doses (PIK3C3; [2]): 912 nM
potency estimated from few doses (PIK3CA; [2]): 186 nM
potency estimated from few doses (PIK3CB; compound concentrations: 100 nM and 1000 nM (sheet 'Samples'), CATDS: 0.58054918147360901): 32.5 nM

Cc1nn2c(=O)cc(N3CCO[C@H](C)C3)nc2n1Cc1cccc(Cl)c1Cl [GSK2373693A]
potency estimated from few doses (PIK3CB; [1]): 11.8 nM

O=C(O)C(F)(F)F.[2H]C([2H])(c1cccc(C(F)(F)F)c1C)n1c(SC)nn2c(=O)cc(N3CCOCC3)nc12 [GSK2363608B]
potency estimated from few doses (PIK3CB; [2]): 8.69 nM

COc1ncc(-c2cc(-c3ncc(CN4C[C@@H](C)O[C@@H](C)C4)o3)c3cn[nH]c3c2)cc1NS(C)(=O)=O [GSK2292767]
potency estimated from few doses (PIK3C3; compound concentrations: 100 nM and 1000 nM (sheet 'Samples'), CATDS: 0.16198268418526299): 70.7 nM
potency estimated from few doses (PIK3CA; compound concentrations: 100 nM and 1000 nM (sheet 'Samples'), CATDS: 0.29964038012822602): 9.18 nM
potency estimated from few doses (PIK3CB; compound concentrations: 100 nM and 1000 nM (sheet 'Samples'), CATDS: 0.10653178363766699): 335 nM

Cl.NC(=O)c1cccc(Nc2nccc(Nc3ccc(Oc4c(Cl)cccc4Cl)c(Cl)c3)n2)c1 [GW659009A]
potency estimated from few doses (PIK3CA; compound concentrations: 100 nM and 1000 nM (sheet 'Samples'), CATDS: 0.34504160600825701): 183 nM

CCn1c(-c2nonc2N)nc2ccccc21 [SB-693162]
potency estimated from few doses (ROCK2): 1820 nM

O=c1cc(N2CCOCC2)nc2n(Cc3cccc(Cl)c3)ccn12 [GSK2296823A]
potency estimated from few doses (PIK3C3; [2]): 667 nM
potency estimated from few doses (PIK3CB; [2]): 30.5 nM

CC1=C(C(=O)Nc2ccc3[nH]ncc3c2)C(c2ccc(Cl)c(Cl)c2)CC(=O)N1 (stereo not drawn) [GSK299115A]
potency estimated from few doses (ROCK1): 112 nM
potency estimated from few doses (ROCK2): 140 nM

C[C@@H]1CC[C@H](C(=O)NC2CCCCC2)CN1c1cc(-c2ccc3c(N)n[nH]c3c2)nc(N)n1 [GSK2291363A]
potency estimated from few doses (ROCK1): 2010 nM
potency estimated from few doses (ROCK2): 1450 nM

Reference: paper PMC11062922 (Nature Chemical Biology, 2023)
